Data as given in PubChem BioAssay (NCI).
Compounds without any hit were thinned out: in the full panel of roughly 79,000, 15% have a hit. Activity calls are given as the source filed them. Cut-off read from the data, not from the text of the source: active = growth inhibition above about 70%; inactive = the rest.

Tests used:
[1] = NCI Yeast Anticancer Drug Screen. Data for the rad52 strain (AID 147);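 note: 0% = growth of vehicle-treated control cultures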; conditions: S. cerevisiae rad52 mutant growth inhibition, hits give high values
Procedure, shortened: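 Growth of repair-deficient yeast cells was compared between compound-treated and vehicle-treated cultures to give percent inhibition.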

[2] = NCI Yeast Anticancer Drug Screen. Data for the wt1 strain (AID 149);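 note: 0% = growth of vehicle-treated wt1 cultures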; conditions: S. cerevisiae wt1 strain (SPY 50644) growth inhibition, hits give high values
Procedure, shortened: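 Readout: yeast growth inhibition, normalised to vehicle controls, in the wt1 strain exposed to test compounds.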

[3] = NCI Yeast Anticancer Drug Screen. Data for the rad50 strain (AID 155);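 note: 0% = growth of vehicle-only cultures of the same strain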; conditions: S. cerevisiae rad50 strain growth inhibition, hits give high values
Procedure, shortened: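 Compounds were tested on a yeast strain with an engineered DNA damage repair alteration; the reported value is growth inhibition normalised to vehicle treatment.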

[4] = NCI Yeast Anticancer Drug Screen. Data for the mec2-1 strain (AID 157); conditions: S. cerevisiae mec2-1 strain, hits give high values
Procedure, shortened: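 Compounds were applied to mec2-1 yeast cells. Their growth was then compared with that of vehicle-treated cultures to give growth inhibition.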

[5] = NCI Yeast Anticancer Drug Screen. Data for the rad14 strain (AID 159);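 note: 0% = growth of vehicle-treated control cultures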; conditions: S. cerevisiae rad14 strain growth inhibition, hits give high values
Procedure, shortened: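 Compound-treated yeast with a defined DNA-repair lesion; growth inhibition normalised to vehicle-treated cultures.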

[6] = NCI Yeast Anticancer Drug Screen. Data for the sgs1 mgt1 strain (AID 161);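 note: 0% = growth of cultures given vehicle only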; conditions: S. cerevisiae sgs1 mgt1 strain, hits give high values
Procedure, shortened: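 Growth of a repair-deficient yeast mutant was monitored after compound treatment and expressed as inhibition relative to vehicle-treated cultures.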

[7] = NCI Yeast Anticancer Drug Screen. Data for the CLN2oe strain (AID 163);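 note: 0% = growth of vehicle-only control cultures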; conditions: S. cerevisiae CLN2oe strain, hits give high values
Procedure, shortened: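 Cells of an engineered yeast line with disturbed cell-cycle regulation are treated with compound. Inhibition of growth is then calculated relative to the vehicle-treated reference.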

[8] = NCI Yeast Anticancer Drug Screen. Data for the cln2 rad14 strain (AID 165);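 note: 0% = growth equal to vehicle treated cultures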; conditions: S. cerevisiae cln2 rad14 strain, hits give high values
Procedure, shortened: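 Strain: cln2 rad14 yeast, altered in cell cycle control and DNA damage repair. Read-out: growth inhibition vs vehicle.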

[9] = NCI Yeast Anticancer Drug Screen. Data for the bub3 strain (AID 167); conditions: S. cerevisiae bub3 mutant strain, hits give high values
Procedure, shortened: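 Growth of a checkpoint-deficient yeast mutant is measured after compound exposure. Values represent inhibition relative to vehicle.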

[10] = NCI Yeast Anticancer Drug Screen. Data for the wt2 strain (AID 169);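 note: 0% = growth of vehicle-treated yeast cultures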; conditions: S. cerevisiae wt2 strain growth inhibition, hits give high values
Procedure, shortened: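 Growth of compound-treated yeast is measured and expressed as inhibition relative to vehicle-only controls.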

[11] = NCI Yeast Anticancer Drug Screen. Data for the mlh1 strain (AID 171);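 note: 0% = growth of vehicle-treated control cultures of the same strain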; conditions: S. cerevisiae mlh1 strain growth inhibition, hits give high values
Procedure, shortened: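 Test agents were incubated with yeast bearing a defined DNA damage repair or cell cycle control alteration; values are growth inhibition normalised to vehicle-treated cultures.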

[12] = NCI Yeast Anticancer Drug Screen. Data for the sgs1 strain (AID 173);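 note: 0% = growth of vehicle-only control cultures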; conditions: S. cerevisiae sgs1 mutant, hits give high values
Procedure, shortened: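 Strain with an altered DNA repair or cell cycle pathway exposed to compound. Growth then measured. Value = inhibition versus vehicle control.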

[13] = NCI Yeast Anticancer Drug Screen. Data for the mlh1 rad18 strain (AID 175); conditions: S. cerevisiae mlh1 rad18 strain growth inhibition, hits give high values
Procedure, shortened: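 A repair-deficient yeast strain is exposed to test compound, and growth is scored relative to vehicle-treated controls.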

[14] = NCI Yeast Anticancer Drug Screen. Data for the rad18 strain (AID 177); conditions: S. cerevisiae rad18 mutant growth inhibition, hits give high values
Procedure, shortened: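 DNA-repair-defective yeast; compound treatment; growth inhibition scored against vehicle.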

[15] = NCI Yeast Anticancer Drug Screen. Data for the mgt1 strain (AID 153); conditions: S. cerevisiae mgt1 mutant growth inhibition, hits give high values
Procedure, shortened: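 Compounds were applied to mgt1 mutant yeast, and growth was then compared against vehicle-treated control cultures to give percent inhibition.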

[16] = at 5.0 µM (retest, dose inferred, filed as 0.5)
[17] = at 50.0 µM (retest, dose inferred, filed as 5.0)

Measured: growth inhibition

Cc1onc(-c2ccccc2Cl)c1C1=N/C(=C/c2cc(Cl)cc(Cl)c2O)C(=O)O1
active: [1]; at 100.0 µM 70% | [2]; at 100.0 µM 74% | [3]; [17] 90% | [3]; at 50.0 µM 79.3% | [4]; [17] 90% | [6]; at 50.0 µM 78.6% | [8]; [16] 72% | [8]; at 50.0 µM 71.5% | [9]; at 50.0 µM 77.2% | [13]; at 50.0 µM 75.6%
inactive: [1]; at 1.2 µM -36% | [1]; at 3.7 µM -39% | [1]; at 11.0 µM -35% | [1]; at 33.0 µM -42% | [2]; at 1.2 µM -3% | [2]; at 3.7 µM -26% | [2]; at 11.0 µM -26% | [2]; at 33.0 µM -16% | [3]; at 1.2 µM -38% | [3]; at 3.7 µM -32% | [3]; [16] 33% | [3]; at 11.0 µM -35% | [3]; at 33.0 µM 2% | [3]; at 100.0 µM 69% | [4]; at 1.2 µM -32% | [4]; at 3.7 µM -35% | [4]; [16] 35% | [4]; at 11.0 µM -39% | [4]; at 33.0 µM -4% | [4]; at 50.0 µM 60% | [4]; at 100.0 µM 61% | [5]; at 1.2 µM -51% | [5]; at 3.7 µM -56% | [5]; at 11.0 µM -58% | [5]; at 33.0 µM -46% | [5]; at 100.0 µM 59% | [6]; [16] -9% | [6]; [17] 42% | [7]; at 1.2 µM -5% | [7]; at 3.7 µM -19% | [7]; at 11.0 µM -5% | [7]; at 33.0 µM 26% | [7]; at 100.0 µM 66% | [8]; [17] 60% | [9]; at 1.2 µM -55% | [9]; at 3.7 µM -40% | [9]; [16] 47% | [9]; at 11.0 µM -43% | [9]; at 33.0 µM -10% | [9]; [17] 65% | [9]; at 100.0 µM 68% | [10]; at 1.2 µM -12% | [10]; at 3.7 µM -12% | [10]; at 11.0 µM -18% | [10]; at 33.0 µM 11% | [10]; at 100.0 µM 62% | [11]; at 1.2 µM -39% | [11]; at 3.7 µM -42% | [11]; at 11.0 µM -27% | [11]; at 33.0 µM 3% | [11]; at 100.0 µM 49% | [12]; at 1.2 µM -19% | [12]; at 3.7 µM -39% | [12]; at 11.0 µM -23% | [12]; at 33.0 µM 11% | [12]; at 100.0 µM 69% | [13]; [16] 42% | [13]; [17] 46% | [14]; at 1.2 µM -46% | [14]; at 3.7 µM -50% | [14]; at 11.0 µM -44% | [14]; at 33.0 µM -21% | [14]; at 100.0 µM 58%

O=NN(CCCl)C(=O)NCCCl
active: [14]; at 33.0 µM 85% | [14]; at 100.0 µM 94%
inactive: [1]; at 1.2 µM 0% | [1]; at 3.7 µM 1% | [1]; at 11.0 µM 6% | [1]; at 33.0 µM 13% | [1]; at 100.0 µM 51% | [2]; at 1.2 µM -1% | [2]; at 3.7 µM -2% | [2]; at 11.0 µM -1% | [2]; at 33.0 µM 0% | [2]; at 100.0 µM -16% | [15]; at 1.2 µM -3% | [15]; at 3.7 µM -2% | [15]; at 11.0 µM 0% | [15]; at 33.0 µM 2% | [15]; at 100.0 µM 3% | [3]; at 1.2 µM 0% | [3]; at 3.7 µM 0% | [3]; at 11.0 µM 6% | [3]; at 33.0 µM 15% | [3]; at 50.0 µM 35.6% | [3]; at 100.0 µM 53% | [4]; at 1.2 µM -2% | [4]; at 3.7 µM 0% | [4]; at 11.0 µM 1% | [4]; at 33.0 µM 4% | [4]; at 50.0 µM -4.3% | [4]; at 100.0 µM 15% | [6]; at 50.0 µM 6.75% | [7]; at 1.2 µM -10% | [7]; at 3.7 µM -5% | [7]; at 11.0 µM -6% | [7]; at 33.0 µM -5% | [7]; at 100.0 µM 0% | [8]; at 50.0 µM 2.3% | [9]; at 1.2 µM 2% | [9]; at 3.7 µM -2% | [9]; at 11.0 µM 0% | [9]; at 33.0 µM -6% | [9]; at 50.0 µM -10.8% | [9]; at 100.0 µM 3% | [11]; at 1.2 µM -1% | [11]; at 3.7 µM -2% | [11]; at 11.0 µM -2% | [11]; at 33.0 µM 1% | [11]; at 100.0 µM 8% | [12]; at 1.2 µM -2% | [12]; at 3.7 µM -1% | [12]; at 11.0 µM 1% | [12]; at 33.0 µM 10% | [12]; at 100.0 µM 33% | [13]; at 50.0 µM 43% | [14]; at 1.2 µM 4% | [14]; at 3.7 µM 13% | [14]; at 11.0 µM 45%

CN(C)CCN1C(=O)c2cccc3cc([N+](=O)[O-])cc(c23)C1=O
inactive: [1]; at 1.2 µM 22% | [1]; at 3.7 µM 58% | [1]; at 11.0 µM 63% | [2]; at 1.2 µM 16% | [2]; at 3.7 µM 0% | [2]; at 11.0 µM -9% | [2]; at 33.0 µM -4% | [2]; at 100.0 µM 23% | [15]; at 1.2 µM -11% | [15]; at 3.7 µM -13% | [15]; at 11.0 µM 4% | [15]; at 33.0 µM 5% | [15]; at 100.0 µM 68% | [3]; at 1.2 µM 13% | [3]; at 3.7 µM 35% | [3]; [16] 28% | [3]; at 11.0 µM 52% | [4]; at 1.2 µM -4% | [4]; at 3.7 µM 2% | [4]; [16] 2% | [4]; at 11.0 µM -9% | [4]; at 33.0 µM -6% | [4]; [17] 13% | [4]; at 50.0 µM 7.05% | [4]; at 100.0 µM 48% | [5]; at 1.2 µM 2% | [5]; at 3.7 µM 6% | [5]; at 11.0 µM 12% | [5]; at 33.0 µM -1% | [5]; at 100.0 µM 34% | [6]; [16] 11% | [6]; [17] 51% | [6]; at 50.0 µM -10.9% | [7]; at 1.2 µM 18% | [7]; at 3.7 µM 28% | [7]; at 11.0 µM 41% | [7]; at 33.0 µM 36% | [7]; at 100.0 µM 69% | [8]; [16] 5% | [8]; [17] 38% | [8]; at 50.0 µM -26.2% | [9]; at 1.2 µM -1% | [9]; at 3.7 µM 16% | [9]; [16] -6% | [9]; at 11.0 µM 21% | [9]; at 33.0 µM 18% | [9]; [17] 21% | [9]; at 50.0 µM -4.65% | [9]; at 100.0 µM 47% | [10]; at 1.2 µM -3% | [10]; at 3.7 µM 0% | [10]; at 11.0 µM -1% | [10]; at 33.0 µM 1% | [10]; at 100.0 µM 30% | [11]; at 1.2 µM 14% | [11]; at 3.7 µM 1% | [11]; at 11.0 µM -13% | [11]; at 33.0 µM 0% | [11]; at 100.0 µM 60% | [12]; at 1.2 µM -24% | [12]; at 3.7 µM -2% | [12]; at 11.0 µM 8% | [12]; at 33.0 µM 12% | [12]; at 100.0 µM 61% | [13]; [16] 6% | [13]; [17] 45% | [14]; at 1.2 µM 10% | [14]; at 3.7 µM 16% | [14]; at 11.0 µM 17% | [14]; at 33.0 µM 25%
active: [1]; at 33.0 µM 90% | [1]; at 100.0 µM 93% | [3]; at 33.0 µM 87% | [3]; [17] 93% | [3]; at 50.0 µM 72.6% | [3]; at 100.0 µM 94% | [14]; at 100.0 µM 80%
